In PubChem BioAssay one finds composite z-score and z-score data, which are given here for eight compounds.

The structures appear in SMILES notation. Calls of active or inactive are those of the source. Unless noted, no rule for the calls is given here.

Test [1] deals with Wnt5a (protein binding on small-molecule microarray). Kind of test: Wnt5a binders on small-molecule microarray, primary screen, biophysical, 635/667 nm fluorescence (AID 1142).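 Also: fluorescence read at 667 nm with signal to noise per printed feature.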 The note with it: 635 nm fluorescence, higher = more signal.
The nature of test [2]: cell viability in Huh7 cells, primary screen, cytotoxicity control for HCV replication inhibitor project, CellTiter-Glo luminescence, basal, 48 h (AID 1143).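 Also: Huh7 hepatoma cells carrying a hepatitis C replication reporter with no stimulus; test concentration not given here.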 Particulars: Huh7 HCV replicon, higher = more signal, called active from +8 up or from −8 down.
Test [3] can be described thus: P. aeruginosa biofilm formation inhibitors, primary screen, PAO1 strain, BacTiter-Glo luminescence, LB-PBS (AID 1144). Particulars: 12 h, higher = more signal.
Test [4] can be described thus: CREB reporter modulators without forskolin, primary screen, cell-based, PC12, CRE-LacZ reporter, unstimulated (AID 1145). Particulars: no forskolin, luminescence, 4.5 h, higher = more signal, called active from +8 up or from −8 down.
Test [5] can be described thus: CREB reporter modulators under forskolin, primary screen, cell-based, PC12, CRE-LacZ reporter, forskolin-stimulated (AID 1146).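 Also: PC12 cells with 6xCRE LacZ reporter stimulated by forskolin 10 µM; beta-galactosidase reporter signal reflecting CREB driven transcription.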 The note with it: luminescence, 4.5 h, higher = more signal, called active from +8 up or from −8 down.
The target of test [6] is Streptavidin (Streptomyces avidinii) (UniProt P22629). As to the kind of experiment: streptavidin binders on small-molecule microarray, primary screen, artefact control for SMM compound annotation, biophysical, 635/667 nm fluorescence (AID 1147).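 Also: signal reflects streptavidin binding to arrayed compounds as a control protein.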 The note with it: streptavidin binding, higher = more signal.
Test [7] in a line: small-molecule binders of probe aInhba, primary screen, biochemical, small-molecule microarray, 635/667 nm fluorescence (AID 1148).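 Also: score merges 667nm spot fluorescence with signal-to-noise for antibody binding to printed compounds.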 The note with it: higher = more signal.
Test [8] has as its target Torsin-1A (Homo sapiens) (UniProt O14656). As to the kind of experiment: torsin A binders from cell lysate, primary screen, small-molecule microarray, wild-type, 635/667 nm (AID 1149). The note with it: COS7 hTOR1A-WT lysate, 635 nm fluorescence, higher = more signal.
Test [9] shares this target. As to the kind of experiment: small-molecule binders of mutant TOR1A in lysate, primary screen, cell lysate, small-molecule microarray, COS7 lysate, 635/667 nm fluorescence (AID 1150).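 Also: score pools 667 nm emission and signal to noise measuring lysate protein binding.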 Particulars: COS7 hTOR1A mutant lysate, 635 nm fluorescence, higher = more signal.
Test [10] concerns Sonic hedgehog protein (Shh). As to the kind of experiment: small-molecule binders of Shh protein, primary screen, biochemical, small-molecule microarray, 635/667 nm fluorescence (AID 1151).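 Also: Shh protein binding to compounds spotted on small-molecule microarray slides; score combines spot fluorescence intensity with signal-to-noise across triplicate slides.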 The note with it: small-molecule microarray binding, 635 nm fluorescence; higher = more signal.
The nature of test [11]: E. coli DRC41 culture turbidity changes, primary screen, E. coli filamentation inducer project, strain DRC41, OD650, 48 h (AID 1152).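 Also: E. coli MC1000 strain DRC41 lacking acrAB efflux pump and sulA.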 Particulars: E. coli DRC41 (acrAB sulA), higher = more signal, called active from +8 up or from −8 down.
The nature of test [12]: small-molecule binders of probe aLefty1, primary screen, biochemical, small-molecule microarray, 635/667 nm fluorescence (AID 1153).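 Also: score merges spot fluorescence with signal-to-noise ratio from the scanned slide images.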 The note with it: higher = more signal.
The nature of test [13]: PSAC antagonists in infected red cells, primary screen, cell-based, P. falciparum Indochina, OD700, 1 h (AID 1154). Particulars: P. falciparum Indochina infected RBC osmotic lysis, higher = more signal, called active from +8 up or from −8 down.
A short description of test [14]: PSAC antagonists in infected red cells, primary screen, cell-based, P. falciparum Indochina, OD700, 2 h (AID 1155).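 Also: lysis reports solute entry through the parasite surface anion channel PSAC; channel blockers reduce lysis of infected cells.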 The note with it: P. falciparum Indochina infected erythrocytes, osmotic lysis OD700; higher = more signal, called active from +8 up or from −8 down.
Test [15] can be described thus: osmotic lysis modulators in infected erythrocytes, primary screen, PSAC antagonist project, cell-based, P. falciparum Indochina, OD700, 3 h (AID 1156). Particulars: higher = more signal, called active from +8 up or from −8 down.
Test [16] is described as follows: PSAC antagonists in infected red cells, primary screen, cell-based, P. falciparum Indochina, OD700, 18 h (AID 1157). The note with it: P. falciparum Indochina infected erythrocytes, osmotic lysis OD700, 18 h; higher = more signal, called active from +8 up or from −8 down.
The nature of test [17]: modulators of S6 phosphorylation in cells, primary screen, cell-based, A549, cytoblot, luminescence, serum-stimulated (AID 1158).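 Also: serum-stimulated A549 lung adenocarcinoma cells; signal is phosphorylated S6 detected by cytoblot immunostaining with HRP secondary.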 Particulars: A549 phospho-S6 cytoblot, 5 h, higher = more signal.
Test [18] deals with NADPH oxidase 2 (Homo sapiens) (UniProt P04839). As to the kind of experiment: NOX2-dependent H2O2 signal modulators, primary screen, NOX inhibitor project, cell-based, HEK293-NOX2, PMA-stimulated, Amplex Red fluorescence (AID 1159). Also: test concentration not given here. Particulars: 45 min, higher = more signal, called active from +8 up or from −8 down.
Test [19] has as its target NADPH oxidase 4 (Homo sapiens) (UniProt Q9NPH5). Kind of test: NOX4-dependent H2O2 signal modulators, primary screen, NOX inhibitor project, cell-based, HEK293-NOX4, tetracycline-induced, Amplex Red fluorescence (AID 1160). The note with it: 45 min, higher = more signal, called active from +8 up or from −8 down.
Test [20] has as its target NADPH oxidase 5 (Homo sapiens) (UniProt Q96PH1). As to the kind of experiment: NOX5-dependent H2O2 signal modulators, primary screen, NOX inhibitor project, cell-based, HEK293-NOX5, Amplex Red fluorescence (AID 1161). Particulars: HEK293-NOX5, ionomycin, 45 min, higher = more signal.

NADPH oxidase 5 (Homo sapiens), sequence (Q96PH1 whole entry, looked up): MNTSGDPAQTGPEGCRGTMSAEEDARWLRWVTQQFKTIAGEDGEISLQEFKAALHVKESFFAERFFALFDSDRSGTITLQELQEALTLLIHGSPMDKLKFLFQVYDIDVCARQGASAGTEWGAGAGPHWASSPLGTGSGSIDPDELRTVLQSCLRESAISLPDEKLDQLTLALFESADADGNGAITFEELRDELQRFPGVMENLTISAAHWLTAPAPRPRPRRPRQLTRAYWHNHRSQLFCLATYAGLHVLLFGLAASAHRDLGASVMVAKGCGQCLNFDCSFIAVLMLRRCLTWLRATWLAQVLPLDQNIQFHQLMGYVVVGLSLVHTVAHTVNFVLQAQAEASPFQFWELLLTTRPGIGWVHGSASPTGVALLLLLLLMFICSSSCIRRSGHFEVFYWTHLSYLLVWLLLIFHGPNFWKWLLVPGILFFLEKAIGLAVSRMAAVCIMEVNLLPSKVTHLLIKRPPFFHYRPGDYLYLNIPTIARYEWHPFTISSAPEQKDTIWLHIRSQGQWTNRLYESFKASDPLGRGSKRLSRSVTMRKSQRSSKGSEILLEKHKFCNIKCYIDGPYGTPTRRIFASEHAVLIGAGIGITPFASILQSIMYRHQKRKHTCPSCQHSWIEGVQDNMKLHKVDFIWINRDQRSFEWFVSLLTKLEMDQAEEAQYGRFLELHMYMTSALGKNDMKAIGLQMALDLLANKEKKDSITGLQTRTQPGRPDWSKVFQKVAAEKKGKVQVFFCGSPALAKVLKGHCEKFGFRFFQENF
Streptavidin (Streptomyces avidinii), sequence (P22629 whole entry, looked up): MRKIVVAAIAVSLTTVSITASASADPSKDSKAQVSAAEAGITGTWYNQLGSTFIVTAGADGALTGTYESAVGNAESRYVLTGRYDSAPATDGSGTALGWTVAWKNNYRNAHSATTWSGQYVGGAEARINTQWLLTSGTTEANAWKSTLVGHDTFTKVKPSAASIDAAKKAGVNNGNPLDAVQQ
NADPH oxidase 2 (Homo sapiens), sequence (P04839 whole entry, looked up): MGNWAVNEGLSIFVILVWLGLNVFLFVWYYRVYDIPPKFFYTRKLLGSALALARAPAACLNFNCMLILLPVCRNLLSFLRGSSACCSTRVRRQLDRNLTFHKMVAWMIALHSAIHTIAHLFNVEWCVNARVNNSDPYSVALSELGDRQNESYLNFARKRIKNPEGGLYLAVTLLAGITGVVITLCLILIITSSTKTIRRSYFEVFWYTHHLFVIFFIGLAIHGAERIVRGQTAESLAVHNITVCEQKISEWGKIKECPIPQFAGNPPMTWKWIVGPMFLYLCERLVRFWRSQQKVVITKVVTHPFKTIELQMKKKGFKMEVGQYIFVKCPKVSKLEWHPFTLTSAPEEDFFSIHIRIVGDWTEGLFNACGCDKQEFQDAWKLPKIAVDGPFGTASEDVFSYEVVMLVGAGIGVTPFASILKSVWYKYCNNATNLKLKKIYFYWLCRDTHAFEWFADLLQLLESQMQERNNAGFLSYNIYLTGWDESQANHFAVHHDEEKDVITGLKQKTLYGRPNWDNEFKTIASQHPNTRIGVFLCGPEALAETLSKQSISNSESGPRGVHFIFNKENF
Torsin-1A (Homo sapiens), sequence (O14656 whole entry, looked up): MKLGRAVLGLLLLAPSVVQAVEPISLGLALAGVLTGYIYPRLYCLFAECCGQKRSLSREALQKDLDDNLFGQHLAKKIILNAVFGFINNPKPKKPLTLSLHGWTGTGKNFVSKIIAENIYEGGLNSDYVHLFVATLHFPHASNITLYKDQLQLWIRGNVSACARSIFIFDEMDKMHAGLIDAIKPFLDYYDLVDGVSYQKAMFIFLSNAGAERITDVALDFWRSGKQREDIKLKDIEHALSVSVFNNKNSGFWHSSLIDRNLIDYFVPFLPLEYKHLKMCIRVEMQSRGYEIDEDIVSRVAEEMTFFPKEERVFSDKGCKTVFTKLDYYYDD
NADPH oxidase 4 (Homo sapiens), sequence (Q9NPH5 whole entry, looked up): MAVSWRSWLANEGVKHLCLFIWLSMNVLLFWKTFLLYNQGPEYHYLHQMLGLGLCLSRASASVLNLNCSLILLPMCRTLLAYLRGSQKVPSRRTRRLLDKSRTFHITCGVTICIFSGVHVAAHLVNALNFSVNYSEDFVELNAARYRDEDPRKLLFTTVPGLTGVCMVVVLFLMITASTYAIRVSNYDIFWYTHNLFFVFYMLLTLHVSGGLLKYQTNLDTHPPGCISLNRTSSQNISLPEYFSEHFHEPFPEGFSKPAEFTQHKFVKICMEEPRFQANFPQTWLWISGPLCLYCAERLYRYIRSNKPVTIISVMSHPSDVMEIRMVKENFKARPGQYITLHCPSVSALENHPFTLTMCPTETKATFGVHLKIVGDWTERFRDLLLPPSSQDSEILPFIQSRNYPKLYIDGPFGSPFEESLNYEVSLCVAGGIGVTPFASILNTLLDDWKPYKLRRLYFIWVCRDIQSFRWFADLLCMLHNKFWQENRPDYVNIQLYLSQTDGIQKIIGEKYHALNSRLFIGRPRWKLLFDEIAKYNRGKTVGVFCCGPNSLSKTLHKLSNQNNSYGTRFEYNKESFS

Turning to `CCOC(=O)C[C@H]1[C@H](OC(=O)Cc2ccc3c(c2)OCO3)[C@@H](NC(=O)c2ccc3ccccc3n2)c2cc(OCCCO)ccc2N1C(=O)c1ccc2ccccc2n1`, the composite z-score is 0.593 in [1]; 0.363 in [6]; -0.128 in [7]; 0.451 in the test with Torsin-1A (Homo sapiens) [8]; 0.339 in the test with Torsin-1A (Homo sapiens) [9]; 0.301 in test [10]. In test [12], this compound had a composite z-score of 0.103. Moreover, the z-score in test [2] was -1.23 (inactive); in [3], -1.4 (inactive); in test [4], 6.51 (inactive); in [5] it was -1.03 (inactive); in test [11] it was 3.01 (inactive); in test [13] it was 15.8 (active). The z-score in [14] was 2.25 (inactive); in test [15], -1.37 (inactive); in [16] it was -0.0077 (inactive); in test [17], 1.3; in [18] it was 0.11 (inactive); in test [19] it was 0.204 (inactive). For the same compound, in [20], the z-score was -2.65.
Regarding `CCCC[C@@H]1C[C@H]1[C@@H](NC(=O)c1cccs1)c1ccccc1C(F)(F)F`, the composite z-score in test [1] was 0.0098; in test [6] it was 2.1; in [7] it was 0.274; in the test with Torsin-1A (Homo sapiens) [8], 0.458; with Torsin-1A (Homo sapiens) [9], 0.555; in test [10], -0.142. The compound further showed a composite z-score in test [12] of 0.294. The z-score in [2] was -1.37 (inactive); in test [3], -1.3 (inactive); in test [4], 0.587 (inactive); in test [5], 1.4 (inactive); in test [11] it was -1.04 (inactive); in test [13], 1.89 (inactive). In addition, the z-score in test [14] is 1.12 (inactive); in test [15] it was -0.37 (inactive); in test [16], 0.544 (inactive); in test [17] it was -0.423; in [18], -1.39 (inactive); in [19], -3.14 (inactive). In addition, the z-score in [20] is -0.173.
Consider `COc1cc2c(cc1O)C(c1ccc(CN3CCCC3)cc1)N(Cc1cc3c(cc1Br)OCO3)CC2` (stereo not given), for which the composite z-score in test [1] is -0.116; in test [6], 0.881; in test [7] it was -0.128; with Torsin-1A (Homo sapiens) [8] it was -0.231; with Torsin-1A (Homo sapiens) [9], 0.513; in test [10], -1.01. Besides, the composite z-score in test [12] was -0.138. Moreover, the z-score in [2] was -3.59 (inactive); in [3], -0.587 (inactive); in test [4] it was 0.389 (inactive); in test [5], -0.0519 (inactive); in [11], -2.4 (inactive); in test [13], 3.92 (inactive). In addition, the z-score in [14] is 0.984 (inactive); in test [15] it was 0.782 (inactive); in test [16] it was 0.526 (inactive); in [17], 0.0637; in test [18], -3.51 (inactive); in test [19], -2.64 (inactive). Further, in test [20], the z-score is -3.57.
As to `CO[C@H]1O[C@H](CO)[C@@H](OC(=O)Nc2ccccc2)[C@H](OC(=O)c2cc3ccccc3[nH]2)[C@H]1OC(=O)c1cc2ccccc2[nH]1`, the composite z-score in test [1] is 0.411; in [6], -0.265; in test [7], 0.0636; with Torsin-1A (Homo sapiens) [8], 0.289; with Torsin-1A (Homo sapiens) [9], 0.311; in test [10], 1.3. Moreover, in [12], the composite z-score was 0.214. Further, the z-score is -4.49 (inactive) in test [2]; -0.735 (inactive) in test [3]; -0.211 (inactive) in test [4]; -0.331 (inactive) in [5]; 0.541 (inactive) in test [11]; 0.909 (inactive) in test [13]. For the same compound, the z-score was -0.795 (inactive) in test [14]; 0.447 (inactive) in test [15]; -0.758 (inactive) in test [16]; 1.27 in test [17]; -6.27 (inactive) in test [18]; -0.405 (inactive) in test [19]. Also, the z-score in test [20] was -2.16.
With `C=CCOC(=O)[C@@]1(Cc2ccccc2)C[C@H]2CO[C@H](c3ccc(OC)cc3)N2C1=O`, the composite z-score in test [1] was -0.0728; in test [6], 0.911; in [7] it was -0.0719; in the test with Torsin-1A (Homo sapiens) [8], 0.91; with Torsin-1A (Homo sapiens) [9], 0.456; in [10], 0.235. Moreover, the composite z-score in test [12] was -0.338. The z-score in test [2] is -1.08 (inactive); in test [3], 0.572 (inactive); in test [4], 2.72 (inactive); in test [5], 0.892 (inactive); in [11], -0.0282 (inactive); in test [13], 1.36 (inactive). Moreover, the z-score in [14] was 0.522 (inactive); in test [15] it was -0.256 (inactive); in test [16], 0.0894 (inactive); in test [17] it was -0.673; in test [18] it was 0.826 (inactive); in [19], -0.213 (inactive). For the same compound, the z-score in test [20] is -1.93.
As for `C=CCNC(=O)[C@@H]1[C@H]2C(=O)O[C@H](c3ccccc3)[C@H](c3ccccc3)N2[C@H](c2ccccc2OCCO)[C@@]12C(=O)Nc1ccc(C#CCCO)cc12`, the composite z-score in test [1] is 0.27; in test [6], -0.158; in [7], 0.0111; in the test with Torsin-1A (Homo sapiens) [8], 0.188; in the test with Torsin-1A (Homo sapiens) [9], 0.527; in test [10], 2.03. Further, in test [12], the composite z-score was -0.674. Besides, the z-score is -3.75 (inactive) in test [2]; -1.2 (inactive) in test [3]; -1.7 (inactive) in test [4]; -1.17 (inactive) in [5]; -2.32 (inactive) in [11]; 5.68 (inactive) in test [13]. Also, the z-score in [14] is 1.15 (inactive); in test [15] it was 0.206 (inactive); in test [16], 0.778 (inactive); in test [17], 0.0309; in test [18], 0.734 (inactive); in [19], 0.627 (inactive). Further, the z-score in test [20] amounted to 0.849.
On to `CO[C@H]1O[C@H](CO)[C@@H](OC(=O)Nc2ccc3c(c2)OCO3)[C@H](OC(=O)Nc2ccc3c(c2)OCO3)[C@@H]1OC(=O)Nc1ccc2c(c1)OCO2`, for which the composite z-score in test [1] was 0.523; in test [6], 1.11; in [7] it was -0.0087; with Torsin-1A (Homo sapiens) [8] it was 0.967; with Torsin-1A (Homo sapiens) [9], 1.05; in test [10] it was 0.164. For the same compound, the composite z-score in test [12] was 0.26. Further, the z-score in [2] was -2.3 (inactive); in [3], 0.506 (inactive); in test [4], 0.643 (inactive); in test [5], -1.48 (inactive); in [11] it was -0.53 (inactive); in test [13] it was 11 (active). Also, the z-score in test [14] is 1.62 (inactive); in [15] it was 1.55 (inactive); in [16], 0.742 (inactive); in test [17], -0.563; in test [18], -1.32 (inactive); in test [19], -1.19 (inactive). For the same compound, the z-score in test [20] was -1.57.
For the compound `O=C1C2C=CC(C(O)C3CC=CCC3)N(Nc3ccccc3)C2C(=O)N1c1ccccc1` (stereo not given), the composite z-score in test [1] was -0.0727; in test [6] it was 0.801; in [7], 0.292; with Torsin-1A (Homo sapiens) [8], -0.235; in the test with Torsin-1A (Homo sapiens) [9] it was 0.687; in [10] it was -0.143. In test [12], this compound had a composite z-score of 0.663. For the same compound, the z-score in test [2] is -2.74 (inactive); in test [3] it was -0.879 (inactive); in [4] it was 0.426 (inactive); in test [5] it was 0.305 (inactive); in test [11] it was -1.5 (inactive); in test [13], 3.38 (inactive). The z-score in test [14] is -0.228 (inactive); in test [15], 1.53 (inactive); in test [16], -1.33 (inactive); in test [17], 0.879; in [18], -3.1 (inactive); in [19], -4.95 (inactive). Further, in test [20], the z-score was -6.07.
